Over roughly 33,000 sequences, “E-score (-0.5 to 0.5)” has its median near -0.016; the highest 2% begin near 0.32. This excerpt belongs to a sample that is enriched for the highest values.
Target: T1, Stp1 (UniProt B3LFK1)
T1 sequence: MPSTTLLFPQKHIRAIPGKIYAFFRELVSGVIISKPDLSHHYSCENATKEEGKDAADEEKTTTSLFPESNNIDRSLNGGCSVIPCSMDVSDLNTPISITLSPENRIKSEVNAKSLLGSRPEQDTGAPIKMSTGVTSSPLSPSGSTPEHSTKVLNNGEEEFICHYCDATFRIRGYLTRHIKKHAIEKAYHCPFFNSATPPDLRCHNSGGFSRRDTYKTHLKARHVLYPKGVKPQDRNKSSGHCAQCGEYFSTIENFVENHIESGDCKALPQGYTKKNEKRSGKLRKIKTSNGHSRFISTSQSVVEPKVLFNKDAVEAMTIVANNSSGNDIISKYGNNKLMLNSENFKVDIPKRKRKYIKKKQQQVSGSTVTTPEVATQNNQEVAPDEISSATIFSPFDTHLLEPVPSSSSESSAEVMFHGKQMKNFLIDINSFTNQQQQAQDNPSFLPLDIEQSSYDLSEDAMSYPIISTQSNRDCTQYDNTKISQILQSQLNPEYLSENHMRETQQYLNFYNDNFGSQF
Assay: PBM E-score (8-mer binding enrichment) (E-score (-0.5 to 0.5)); higher = stronger / more preferred TF binding
Settings: protein concentration: 200 nM; construct: GST-full length
Method: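 Universal 'all 10-mer' protein binding microarrays (Agilent AMADID 015681) probed with GST-tagged S. cerevisiae TFs (full-length or DBD) made by in vitro transcription/translation (PURExpress), about 100-200 nM. Bound TF was detected with fluorescent anti-GST. Each ungapped 8-mer (which stands for itself and its reverse complement) is scored by the PBM enrichment score (E-score), a modified Wilcoxon-Mann-Whitney statistic from -0.5 to +0.5, computed with the Universal PBM Analysis Suite. Scale: above 0.35 generally sequence-specific binding.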

In order of falling “PBM E-score” value:
1. AAACGGCG  0.481
2. ACGGCATC  0.48
3. GATGCGGC  0.47
4. ACGGCGAC  0.467
5. ACGGCGAA  0.465
6. CATGCGGC  0.459
7. CGGCGCTA  0.453
8. ACGGCGGC  0.445
9. GCCGTAGC  0.444
10. CGGACGGC  0.442
11. AATGCGGC  0.435
12. GCGGCGAC  0.434
13. CAACGGCG  0.429
14. CGGCGCTC  0.427
15. GCCGTAGA  0.427
16. GCGGCGAA  0.427
17. ACGGCATG  0.422
18. CGGCGTAA  0.39
19. GCCTTTCC  0.381
20. AAACGGCT  0.376
21. AAACGGCC  0.368
22. CGGCGTAC  0.36
23. CAAAAGGC  0.359
24. AGGCGCTA  0.358
25. CATTGCCG  0.358
26. GCGGCGGA  0.358
27. CGAAAGGC  0.355
28. AATTGCCG  0.341
29. CCGTACGG  0.341
30. CCGTATGA  0.337
31. CGGCGTAG  0.335
32. ATTTGCCG  0.335
33. CGGCAATC  0.332
34. CCGTATGC  0.331
35. CCGTACGC  0.327
36. AGGACGGC  0.324
37. CAAAACGC  0.322
38. ACGGCGGA  0.314
39. AGGCGCTG  0.311
40. CCGTACGA  0.298
41. ACGTACGG  0.292
42. CCGCGCTA  0.289
43. ACGGCGGG  0.289
44. AAACGGAT  0.259
45. CCGCGTAG  0.25
46. AAAAAGGC  0.249
47. ATTCTACA  0.221
48. ATGGCATG  0.22
49. AACATTCT  0.215
50. AGAAAGGC  0.206
51. GTTCTCAA  0.2
52. GATGCGCC  0.194
53. AAACGGGT  0.188
54. ATGGCATC  0.186
55. AAACGGAG  0.18
56. AATGCGGG  0.174
57. CAACGGCC  0.173
58. ATGGCGGC  0.158
59. CATGCGGA  0.156
60. GAGGCGAC  0.155
61. ACGTATGA  0.15
62. ACGTGCCA  0.148
63. GAAAAGGC  0.145
64. ATGGCGAA  0.139
65. AGGCGTAC  0.137
66. AGGCGCTC  0.137
67. AATGTCAC  0.136
68. ACATAAAC  0.129
69. AAAAACGC  0.125
70. CGGCAAGC  0.124
71. CACTAAAA  0.123
72. ATAGTTTG  0.121
73. ATTTGCCC  0.109
74. ACGCGCTC  0.105
75. GATGCGGA  0.104
76. AAACGGTG  0.1
77. GGGCAATA  0.0993
78. CCGAAATA  0.0974
79. GGGCGCTA  0.0956
80. GCGTATGA  0.09
81. CCGGCGAA  0.088
82. AGGGCATG  0.0868
83. TCCGTAGA  0.0858
84. CACTTAGC  0.0853
85. AAGTCAGC  0.0691
86. AAACGGTC  0.0651
87. AGCTTACA  0.0627
88. CCAAACGC  0.0617
89. GGACAATA  0.0607
90. CACTAGTG  0.056
91. GTGGTGTA  0.0559
92. CAACGCAC  0.0556
93. CACCTGCC  0.055
94. CATGCGGG  0.0548
95. TCATCCGA  0.0548
96. ATGGCGAC  0.0528
97. ATTCGAAT  0.0494
98. CCGGCGGA  0.0459
99. GCGCATCC  0.0373
100. ACTCGCTG  0.0353
101. ACCGTAGA  0.0293
102. AAACATTT  0.0291
103. CATTGCCC  0.0291
104. ACGTCAAC  0.0286
105. AGAAGTTC  0.0255
106. AGGGACAT  0.0229
107. AATTGCCC  0.0223
108. ACTATTCC  0.0191
109. TAAGATGA  0.0182
110. GGTGGCTA  0.0168
111. CTTGTGGA  0.016
112. AGGGCGAC  0.015
113. TGGCGTAA  0.0095
114. CAAGTGAA  0.00842
115. ACGTATGC  0.00677
116. ACATAAGC  0.00404
117. CGGACGTC  -0.00174
118. AATTGCCA  -0.00723
119. AATGCGGT  -0.0107
120. CGGACGGA  -0.0178
121. GGGCGTAA  -0.0217
122. AGGCGTAG  -0.0223
123. ACGTACGC  -0.023
124. CAGCACTA  -0.0254
125. CGGTATGC  -0.0255
126. TCGGCGAA  -0.0263
127. AGGGCGAA  -0.0283
128. AACTGTCA  -0.0285
129. AGTATAGG  -0.0433
130. CCCGGTTA  -0.0439
131. AAGCGCTG  -0.0462
132. CGTAGGAA  -0.0469
133. GCGTACGC  -0.0472
134. CATTGCCA  -0.0509
135. AAATGTCT  -0.057
136. CAGCTTGA  -0.0612
137. CACTCTCG  -0.0668
138. CAACGGAG  -0.0687
139. ATTTGCCA  -0.0687
140. CTTATGGA  -0.0787
141. CCGGCATC  -0.0881
142. CGAAAGGA  -0.102
143. CAACGGGG  -0.104
144. TGCAGGCA  -0.105
145. GTTGGGTA  -0.109
146. CCCTTTCC  -0.11
147. TGTGCAAA  -0.111
148. CGGGAGAA  -0.111
149. CCTCCCAC  -0.132
150. ATGGCGGG  -0.132
151. GCCTGGAA  -0.133
152. GGGCGTAC  -0.134
153. ACCGTAGC  -0.138
154. CAGCTAAG  -0.153
155. GGATGAGA  -0.157
156. ATCCTGCA  -0.159
157. CGGGCCAG  -0.159
158. AGGACGGA  -0.161
159. AAGCGTAC  -0.161
160. CCGGCGAC  -0.167
161. AGCTATGA  -0.183
162. CCTACATC  -0.191
163. ACCTTTCC  -0.194
164. GCTCGCCC  -0.205
165. CTGCGCTC  -0.214
166. ATGCTATC  -0.218
167. CTGCGCTA  -0.221
168. AAGAGCGA  -0.231
169. CCCGTAGC  -0.24
170. AGCACTTG  -0.266
171. AGGACGGG  -0.271
172. AGACCCTC  -0.313
173. CAGGGGGG  -0.469

— the supplement of paper PMC3334620
